In PubChem BioAssay (NCI) one finds growth data, which are given here for ten compounds.

Some test systems named below: NCI-H23 lung; NCI-H226 lung; HOP-62 NSCLC; NCI-H460 lung; NCI-H522 lung; A549/ATCC NSCLC; 786-0 renal; DU-145 prostate; K-562 leukemia; MALME-3M melanoma; MDA-MB-231 breast; RXF 393 renal; SF-268 CNS; SF-295 CNS; SF-539 CNS; UACC-257 melanoma; COLO 205 colon; M14 melanoma; NCI-H322M lung; HOP-92 NSCLC.
Holding throughout (assay): NCI-60 one-dose screen, 48 h (100 = growth as untreated, 0 = no growth, -100 = all killed)
Conditions in all cases: 10 µM

Structures are written as SMILES. Compounds without any hit were thinned out: in the full panel of roughly 83,000, 20% have a hit.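 Plates (96-well) were seeded with cells, treated with compound at one concentration, and incubated for 48 hours before percent growth was determined.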 Values without a mark were called inactive. The source made the active and inactive calls. The calls were made as follows: active = growth percent below 10; inactive = the rest.

Take `CCC(C)(O)c1ccc(C)cc1` (centres undefined): the growth in the test with NCI-H23 lung is 103%; in the test on NCI-H226 lung it was 103%; in the test on HOP-62 NSCLC, 98.1%; with NCI-H460 lung, 105%; with NCI-H522 lung it was 109%; in the test on A549/ATCC NSCLC, 111%. For the same compound, the growth in the test with 786-0 renal was 109%; in the test on DU-145 prostate it was 106%; in the test on K-562 leukemia it was 116%; in the test on MALME-3M melanoma, 119%; in the test on MDA-MB-231 breast, 107%; in the test with RXF 393 renal it was 113%. The growth with SF-268 CNS is 92.9%; with SF-295 CNS it was 109%; in the test with SF-539 CNS, 103%; with UACC-257 melanoma, 105%.
Regarding `COCCCC/C(=N\OCCN)c1ccc(C(F)(F)F)cc1`, the growth with NCI-H23 lung is 100%; in the test with NCI-H226 lung, 101%; in the test on NCI-H460 lung, 106%; with A549/ATCC NSCLC it was 102%; in the test with 786-0 renal, 100%; with COLO 205 colon it was 101%. In addition, the growth is 123% in the test on DU-145 prostate; 112% in the test with MALME-3M melanoma; 74% in the test with MDA-MB-231 breast; 97.4% in the test on RXF 393 renal; 102% in the test on SF-268 CNS; 90.3% in the test on SF-295 CNS. The growth is 109% in the test with SF-539 CNS, 106% with UACC-257 melanoma and 109% with M14 melanoma.
As to `O=S(=O)(O)c1cc(O)c2c(N=Cc3ccccc3O)c(S(=O)(=O)O)ccc2c1`, the growth is 101% with NCI-H23 lung; 101% with NCI-H226 lung; 93.7% in the test on NCI-H322M lung; 105% in the test with NCI-H460 lung; 91.4% in the test with NCI-H522 lung; 111% in the test on A549/ATCC NSCLC. The growth with 786-0 renal was 99.8%; in the test on COLO 205 colon, 119%; in the test with DU-145 prostate, 109%; in the test with K-562 leukemia, 96.7%; with MALME-3M melanoma, 97.9%; in the test on MDA-MB-231 breast, 127%. The growth was 105% with RXF 393 renal; 102% in the test on SF-268 CNS; 81.9% in the test on SF-295 CNS; 94.3% in the test on SF-539 CNS; 111% in the test with UACC-257 melanoma; 94.4% in the test on M14 melanoma.
In the case of `Nc1ncnc2c1nc(N)n2C1OC(CO)C(O)C1O` (centres undefined), the growth was -22.9% (active) in the test on NCI-H23 lung; -75.4% (active) with NCI-H226 lung; -52.9% (active) in the test with HOP-62 NSCLC; -60.3% (active) in the test on NCI-H460 lung; -29.8% (active) with HOP-92 NSCLC; -63.3% (active) in the test with NCI-H522 lung. Besides, the growth in the test with A549/ATCC NSCLC is -25.8% (active); with 786-0 renal it was -85.6% (active); in the test on COLO 205 colon it was -86.8% (active); in the test with DU-145 prostate it was -21.8% (active); in the test on K-562 leukemia, 19.3%; with MDA-MB-231 breast, -16.9% (active). The growth with RXF 393 renal was -59.6% (active); with SF-268 CNS, -57.8% (active); in the test with SF-295 CNS it was -70.2% (active); in the test on SF-539 CNS, -94.4% (active); in the test on UACC-257 melanoma, -56.6% (active); with M14 melanoma, -85.6% (active).
In the case of `C=CCOC(=O)C(=O)OCC=C`, the growth in the test with NCI-H23 lung was 110%; in the test with NCI-H226 lung it was 99.7%; in the test on HOP-62 NSCLC, 92.7%; in the test with HOP-92 NSCLC it was 90%; with NCI-H522 lung, 96.6%; in the test on A549/ATCC NSCLC it was 109%. Further, the growth in the test on 786-0 renal was 106%; with COLO 205 colon it was 111%; in the test with DU-145 prostate it was 112%; in the test on K-562 leukemia it was 95.1%; with MALME-3M melanoma, 139%; in the test on MDA-MB-231 breast it was 108%. The growth in the test on RXF 393 renal was 103%; with SF-268 CNS, 103%; in the test with SF-295 CNS, 154%; in the test on SF-539 CNS it was 91.8%; in the test on UACC-257 melanoma it was 102%.
For the compound `C=CCc1cc(C(C)=O)cc(OC)c1O`, the growth with NCI-H23 lung is 108%; in the test with NCI-H226 lung, 109%; in the test with HOP-62 NSCLC it was 122%; with NCI-H460 lung, 97.8%; in the test with HOP-92 NSCLC, 125%; in the test on NCI-H522 lung, 102%. The growth in the test on A549/ATCC NSCLC is 95.8%; with 786-0 renal it was 104%; in the test on COLO 205 colon it was 118%; with DU-145 prostate it was 105%; in the test on K-562 leukemia, 107%; in the test with MDA-MB-231 breast, 92.1%. Moreover, the growth in the test with RXF 393 renal is 95.5%; in the test on SF-268 CNS, 96.8%; in the test with SF-295 CNS, 119%; in the test on SF-539 CNS it was 125%; in the test with UACC-257 melanoma, 99%; in the test on M14 melanoma, 105%.
As for `O=C(O)CNC(=O)c1ccccc1`, the growth in the test on NCI-H23 lung is 107%; in the test on NCI-H322M lung, 104%.
In the case of `O=C(O)CCCc1ccccc1`, the growth in the test on NCI-H23 lung was 103%; in the test with NCI-H226 lung, 108%; in the test on NCI-H460 lung, 115%; in the test with A549/ATCC NSCLC, 102%; with 786-0 renal it was 97.4%; with COLO 205 colon, 110%. In addition, the growth is 119% in the test on DU-145 prostate; 118% in the test with MALME-3M melanoma; 117% in the test with MDA-MB-231 breast; 113% with RXF 393 renal; 118% in the test on SF-268 CNS; 110% in the test with SF-295 CNS. For the same compound, the growth with SF-539 CNS is 120%; with UACC-257 melanoma it was 104%; in the test with M14 melanoma, 101%.
On to `CCOC(=O)c1cc2cccc(OC)c2oc1=O`, for which the growth in the test on NCI-H23 lung is 110%; with NCI-H226 lung it was 106%; in the test with NCI-H322M lung it was 107%; in the test on NCI-H460 lung, 110%; with NCI-H522 lung it was 83.5%; in the test on 786-0 renal, 95.5%. For the same compound, the growth in the test on DU-145 prostate is 123%; in the test on K-562 leukemia it was 99%; in the test on MALME-3M melanoma, 115%; in the test with MDA-MB-231 breast, 107%; in the test with RXF 393 renal, 122%; with SF-268 CNS, 111%. Besides, the growth with SF-295 CNS is 130%; in the test on SF-539 CNS, 107%; in the test with UACC-257 melanoma it was 98.2%; in the test with M14 melanoma, 99.4%.
Take `CCOC(=O)c1ccc(NC(=S)P(=O)(c2ccccc2)c2ccccc2)cc1`: the growth in the test on NCI-H23 lung is 102%; with NCI-H322M lung it was 94.7%; in the test on HOP-62 NSCLC, 105%; in the test with NCI-H460 lung, 71.3%; with HOP-92 NSCLC, 78.1%; with NCI-H522 lung, 113%. Also, the growth in the test with A549/ATCC NSCLC is 103%; with 786-0 renal, 101%; with COLO 205 colon it was 115%; in the test on DU-145 prostate, 113%; in the test on K-562 leukemia, 56.2%; in the test on MALME-3M melanoma it was 108%. Also, the growth in the test with MDA-MB-231 breast is 109%; in the test with RXF 393 renal it was 120%; in the test with SF-268 CNS, 94.5%; with SF-295 CNS, 104%; in the test with SF-539 CNS, 106%; in the test with UACC-257 melanoma, 108%. Further, the growth in the test on M14 melanoma is 97.7%.
